Data reported in ChEMBL document CHEMBL3433997, “St. Jude Leishmania screening dataset” (2016).

Legend:
Type in all cases: functional
[1] = target: Solute carrier family 2, facilitated glucose transporter member 1 (Homo sapiens) (UniProt P11166); test: ST_JUDE_LEISH: Cytotoxicity at 2uM final concentration against transgenic Leishmania Mexicana promastigotes LmGLUT1 that are glucose transport deficient and complemented with the human glucose transporter GLUT1. Activity is measured by DNA content using SYBR green in vitro
Sequence of Solute carrier family 2, facilitated glucose transporter member 1 (Homo sapiens) (P11166 whole entry): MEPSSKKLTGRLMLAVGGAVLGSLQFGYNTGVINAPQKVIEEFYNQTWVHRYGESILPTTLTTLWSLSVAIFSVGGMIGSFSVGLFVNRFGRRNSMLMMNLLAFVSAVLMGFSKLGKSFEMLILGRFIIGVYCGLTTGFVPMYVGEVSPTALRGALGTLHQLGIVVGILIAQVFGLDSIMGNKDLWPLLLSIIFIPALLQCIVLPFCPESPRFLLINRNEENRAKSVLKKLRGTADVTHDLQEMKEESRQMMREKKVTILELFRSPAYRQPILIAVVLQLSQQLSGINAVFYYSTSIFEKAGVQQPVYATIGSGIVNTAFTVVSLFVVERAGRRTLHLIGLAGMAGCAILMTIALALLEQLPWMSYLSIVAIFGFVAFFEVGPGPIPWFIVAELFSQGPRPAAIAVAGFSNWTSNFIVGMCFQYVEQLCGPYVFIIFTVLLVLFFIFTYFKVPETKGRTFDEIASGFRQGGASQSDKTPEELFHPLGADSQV

[2] = target: Hexose transporter 1 (Plasmodium falciparum) (UniProt O97467); test: ST_JUDE_LEISH: Cytotoxicity at 2uM final concentration against transgenic Leishmania Mexicana promastigotes LmPfHT that are glucose transport deficient and complemented with the Plasmodium falciparum hexose transporter. Activity is measured by DNA content using SYBR green in vitro
[3] = target: Glucose transporter (Leishmania mexicana) (UniProt O61059); test: ST_JUDE_LEISH: Cytotoxicity at 2uM final concentration against transgenic Leishmania Mexicana promastigotes LmGT2 that are glucose transport deficient and complemented with the L. Mexicana glucose transporter 2. Activity is measured by DNA content using SYBR green in vitro

Row | Structure (SMILES) | inhibition [1] | inhibition [2] | inhibition [3]
1 | O=C(Nc1ccc(OC2CCN(Cc3ccc(F)cc3)CC2)c(Cl)c1)c1ccco1 | 1.06% | 1.1% | 3.28%
2 | COC(=O)c1ccc(OCC(O)CO)cc1O (stereo not drawn) | 0.55% | 2.14% | -0.04%
3 | NC(=O)COc1cccc2c1CCN(CCN1CCC(NC(=O)c3ccc(-c4ccc(Cl)cc4)cc3)CC1)C2 | 1.06% | 4.42% | 2.71%
4 | O=C(C=Cc1ccc(Cl)c(Cl)c1)NCCCCCN1CCCC(CCCNS(=O)(=O)c2cccc3cccnc23)C1 (stereo not drawn) | 5.85% | 5.36% | -0.71%
5 | O=C(Nc1ccc2c(c1)CN(Cc1ccc(N3CCCC3)o1)CCC2)c1ccoc1 | 19.8% | 12.8% | 2.73%
6 | COc1cc(CNC[C@@H](O)[C@H](Cc2ccccc2)NC(=O)c2cc(OC(C)C)cc(N3CCCCS3(=O)=O)c2)cc(OC)c1 | 2.15% | 2.12% | 1.3%
7 | CN1CCCN(Cc2ccc(-c3cccc(NC(=O)c4ccc(F)cc4)c3)cc2)CC1 | 19.9% | 13.8% | 12.4%
8 | COCc1cc(C)nc2sc(C(=O)Nc3cc(C(C)(C)C)ccc3O)c(N)c12 | 3.32% | 2.62% | -0.92%
9 | CC1(C)NC(N)=NC(=N)N1OCCOc1ccc(Cc2ccccc2)cc1 | 1.41% | 0.91% | 0.68%
10 | FC(F)(F)c1ccc2[nH]c(-c3ccc(-c4cccc(CN5CCC(CCN6CCCCC6)CC5)c4)cc3)nc2c1 | 3.12% | 4.82% | 2.53%
11 | COc1cccc2c(C)cc(NCc3ccc(Cl)cc3)nc12 | 4.96% | 4.71% | 3.54%
12 | c1ccc2c(c1)CN(CC1CC1)CC1(CCN(Cc3c[nH]c4cnccc34)CC1)O2 | -0.99% | 0.39% | 0.54%
13 | CN1CCN(CCc2ccc3nc(-c4csc(Cc5cc(Cl)ccc5OCc5ccccc5)n4)[nH]c3c2)CC1 | 0.84% | 2.08% | -1.4%
14 | C#CCN(Cc1cc2c(=O)[nH]c(N)nc2cc1C)c1ccc(C(=O)N[C@@H](CCC(=O)O)C(=O)O)cc1 | 6.81% | 0.4% | 8.07%
15 | COc1cc(Cc2cnc(N)nc2N)ccc1OCc1ccc(-c2ccccc2C#N)cc1 | 0.17% | 0.47% | -0.89%
16 | CCCCCC(C)C(C)c1cc(O)c2c(c1)OC(C)(C)C=C2c1cc[n+]([O-])cc1 (stereo not drawn) | 11% | 10.4% | 9.99%

Row | Structure (SMILES) | inhibition [1] | inhibition [2] | inhibition [3]
17 | O=C(Nc1cccc(-c2ccc(-c3nc4ccccc4[nH]3)cc2)c1)c1ccncc1 | 8.95% | 4.33% | 2.5%
18 | COc1ccc(NC(=O)CCNc2ccnc(NCCc3ccc(F)cc3)n2)cc1 | 2.48% | 2.27% | 1.75%
19 | Fc1ccc(-c2cc3ncnc(N4CCN(CCN5CCCC5)CC4)c3s2)cc1 | 14.6% | 12.9% | 11.1%
20 | OCC(c1ccccc1)n1c(COc2ccc(Cl)cc2)nc2c(OCCCN3CCCCC3)cccc21 (stereo not drawn) | 12.9% | 9.11% | 6.47%
21 | Cn1nc(-c2ccc(S(=O)(=O)N3CCC(CCN4CCC(c5c[nH]c6ccccc56)CC4)CC3)s2)cc1C(F)(F)F | 1.21% | 6.6% | 2.13%
22 | CC(C)CNCc1ccc(-c2ccc(CN(C(=O)NCCc3ccccc3)C3CCN(Cc4ccccc4)CC3)cc2)cc1 | 71.6% | 53.7% | 47.2%
23 | CN(Cc1cc(C(F)(F)F)cc(C(F)(F)F)c1)C(=O)C1CNCC1c1ccc(F)cc1 (stereo not drawn) | 6.61% | 5.75% | 3.05%
24 | Cc1cc(-c2cccc(CNCc3ccccc3)c2)ccc1S(=O)(=O)NCCN1CCCC1 | 6.02% | 8.53% | 5.69%
25 | CCOC(=O)c1ccc(NC(=O)Nc2ccc(-c3cccc(-c4nc5cccc(C)c5[nH]4)c3)cc2)cc1 | -0.01% | -0.4% | -0.76%
26 | Clc1ccc(CNc2nc(NCCc3c[nH]cn3)nc(Nc3ccc4c(c3)OCO4)n2)cc1 | 2.28% | 2.3% | 3.66%
27 | Cc1cccc2nc(-c3cccc(-c4ccc(NC(=O)C5CCN(C)CC5)cc4)c3)[nH]c12 | 5.38% | 2.27% | 7.2%
28 | CC(C)(CNCCOc1ccc(Cl)cc1)c1nc(-c2ccnc(N)n2)c(-c2ccc(Cl)c(O)c2)[nH]1 | 2% | 1.8% | 0.27%
29 | O=C(/C=C/c1ccc(Cl)c(Cl)c1)NCCCCCN1CCC(NC(=O)Nc2cc(Cl)cc(Cl)c2)CC1 | 8.59% | 9.64% | 9.93%
30 | Nc1nc2ccc(S(=O)(=O)Nc3ccc(C(=O)N[C@@H](CCC(=O)O)C(=O)O)c(F)c3)cc2c(=O)[nH]1 | 0.57% | 1.22% | 1.53%
31 | N#CCCN1CCN(Cc2cccc(-c3ccc(-c4nc5cc(C(F)(F)F)ccc5[nH]4)cc3)c2)CC1 | 3.02% | 2.73% | 2.78%
